This is an account of results in article PMC7819943, “Rice protein-binding microarrays: a tool to detect cis-acting elements near promoter regions in rice”.

The full ranking holds about 68,000 sequences; the median of “fluorescence intensity (a.u.)” is about 9,100, and the highest 2% start at about 16,000. Many of the other results were omitted from the sample, so the highest values are more common in it than they were.

Chain of OsWRKY34 (Q0JBA9 entry or part of it): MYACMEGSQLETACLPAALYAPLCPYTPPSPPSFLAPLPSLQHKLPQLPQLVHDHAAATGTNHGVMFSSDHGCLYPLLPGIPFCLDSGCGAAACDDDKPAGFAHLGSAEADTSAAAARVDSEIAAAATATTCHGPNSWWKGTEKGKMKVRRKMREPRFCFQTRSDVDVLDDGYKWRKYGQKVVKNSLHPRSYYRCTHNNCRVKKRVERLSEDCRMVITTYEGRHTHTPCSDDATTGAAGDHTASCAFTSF

The target of the experiment is OsWRKY34 (Oryza sativa, UniProt Q0JBA9 1-250). Description: protein-binding microarray (RPBM); PBS, 2% BSA, 51.3 ng/ul salmon testes DNA, 50 uM zinc acetate, 200 nM TF, 25 C, 1 h; high values mean tight binding. To be noted: protein: recombinant; tags: N-terminal polyhistidine and DsRed monomer fusion (pET32a); label: CyDye5-dUTP incorporated in the synthesized complementary strand; 3' TTTTT single-stranded linker to array surface; dsDNA, one strand shown. A digest of the protocol:
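Polyhistidine-tagged DsRed fusions of transcription factors, joined at the N-terminus, were expressed in E. coli BL21-CodonPlus and isolated on Ni–NTA. They were incubated at 200 nM for 1 h at 25 °C on a custom Agilent array, double-stranded and BSA-blocked, in PBS with 2% BSA, salmon testes DNA and 50 µM zinc acetate. The binding signal is per-feature fluorescence intensity (arbitrary units) read on an Axon 4000B scanner after washing.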
As for “TACTACTGTACTACTCTCAGTCTCTCGGCTTCTAGACTAGCGGAGTCACCTAGTGCAG”, the binding signal is 8600 fluorescence intensity (a.u.).

For the sequence “TTCATCTCACGTACTGTTCTTTTGCCTCTCGCTAGCTCGTCGGAGTCACCTAGTGCAG”, the binding signal is 9220 fluorescence intensity (a.u.).

As to “GGGTTGGGTGGGTGCTGTAATATGGGGAGATACTGACTACCGGAGTCACCTAGTGCAG”, the binding signal was 19200 fluorescence intensity (a.u.).

For the sequence “CCTCCTTTGTTCTTGCTCCTCTTTGCACGCAAAGAATCGGCGGAGTCACCTAGTGCAG”, the binding signal is 9110 fluorescence intensity (a.u.).

On to “CTGAGTGGCTGGGTGGGGTAGTGAAAAAAATCATCGCGCGCGGAGTCACCTAGTGCAG”, for which the binding signal is 18200 fluorescence intensity (a.u.).

As to “CGTTGGAACGTGCGGGTGTGGGGAAACTGAGGGTGAGGATCGGAGTCACCTAGTGCAG”, the binding signal was 8600 fluorescence intensity (a.u.).

As to “AGGTCGACGTGTATATGTTCGTCTTTCATATCTCTGCTCTCGGAGTCACCTAGTGCAG”, the binding signal was 9640 fluorescence intensity (a.u.).

As to “TTTCCGTTCCTTTCTTTCCTTCTCGCGTTTGCGTGGTGGGCGGAGTCACCTAGTGCAG”, the binding signal is 10500 fluorescence intensity (a.u.).

As for “AAAAAGAGTTCTCTTCTTCACTTCTACTCTTCACAACTTTCGGAGTCACCTAGTGCAG”, the binding signal was 9410 fluorescence intensity (a.u.).

Consider “TACGGGTTAGGGTTTGGGGTTGGGGTCAAGGTAGGAGGGGCGGAGTCACCTAGTGCAG”, for which the binding signal is 22500 fluorescence intensity (a.u.).

For the sequence “ATGCCATTTTTCCCGTTTGTTGCAATTGCAAAACATTTTTCGGAGTCACCTAGTGCAG”, the binding signal is 8580 fluorescence intensity (a.u.).

For “ATACAACTTCGTCTGGCGCCCTCAATCGATCTCGCTCTATCGGAGTCACCTAGTGCAG”, the binding signal was 9870 fluorescence intensity (a.u.).

As to “GGCGGTGGGTGGGTGGAGCCGTGGAGGGATGGAGGGAGGGCGGAGTCACCTAGTGCAG”, the binding signal is 37900 fluorescence intensity (a.u.).

As to “TAGGTAGGGTGGTGGCGGGCGGGCTCCCGCAGCCAGTGGCCGGAGTCACCTAGTGCAG”, the binding signal was 11100 fluorescence intensity (a.u.).

As to “TGTTTTCACTTTCCTCTTCAGTCTTCTTCCTTCTTTCGTTCGGAGTCACCTAGTGCAG”, the binding signal was 9140 fluorescence intensity (a.u.).

For “TTCTTGGCCCGCTAACTCATGATGGTTTTATCCAGATCGTCGGAGTCACCTAGTGCAG”, the binding signal is 9880 fluorescence intensity (a.u.).

Take “TCGCGTCGCGTTTCGACCTCGCGCTCTGGGTCTGGGTGTCCGGAGTCACCTAGTGCAG”: the binding signal is 8330 fluorescence intensity (a.u.).

Turning to “GTTGACGTCTCCCAAGTGCCACACCCGCCGCCACGTCACTCGGAGTCACCTAGTGCAG”, the binding signal is 8880 fluorescence intensity (a.u.).

On to “GCTGCACAGCTAGTCAACACAAGCTAGTCAAACCGTTGACCGGAGTCACCTAGTGCAG”, for which the binding signal was 19200 fluorescence intensity (a.u.).

With “GACACTAGGACAGTACGTAGCTACCTCTCCACTGCTCTGCCGGAGTCACCTAGTGCAG”, the binding signal is 8730 fluorescence intensity (a.u.).

Take “GGAGGGGCGGCGATCGAGCAGAGCAGGGGAGGGAATCCTGCGGAGTCACCTAGTGCAG”: the binding signal is 8310 fluorescence intensity (a.u.).

For “GGGTTGGTTTGGTTTGGTTGCTTCTTCTCTGCTTCAACGGCGGAGTCACCTAGTGCAG”, the binding signal was 40000 fluorescence intensity (a.u.).

With “CGGCTAAACTCCCACGTGAACCAGACGCTGCACCAAAAACCGGAGTCACCTAGTGCAG”, the binding signal was 8430 fluorescence intensity (a.u.).

For the sequence “TGAACACACGCACGCAAACCCTACCTCCATGAGTATCTTCCGGAGTCACCTAGTGCAG”, the binding signal was 10500 fluorescence intensity (a.u.).

“ATCGCGAAGTTCGCGACCCGATTCCTCTCCGCCCGCCATGCGGAGTCACCTAGTGCAG”: the binding signal is 8380 fluorescence intensity (a.u.).

Turning to “TGTATTTGACTGTTACTGCTTTTGGATTTTGTTTCATTTTCGGAGTCACCTAGTGCAG”, the binding signal was 17500 fluorescence intensity (a.u.).

Turning to “AATATGTGGGTGATTTGTTGTAATGGAGTATGTGGTGGAGCGGAGTCACCTAGTGCAG”, the binding signal is 10000 fluorescence intensity (a.u.).

Take “AGAGGAGAGGAGGGTTCAGATGTGGTGGGTCTATATAGCGCGGAGTCACCTAGTGCAG”: the binding signal was 9610 fluorescence intensity (a.u.).

Consider “CCCCATTTTCTTTGTTTCTACTTCTCTTTCCCTTTCTTGTCGGAGTCACCTAGTGCAG”, for which the binding signal is 10700 fluorescence intensity (a.u.).

For “TCTTTTGAGCACCCCACTGGCCATGGTCTTTTATCGTCCCCGGAGTCACCTAGTGCAG”, the binding signal was 8490 fluorescence intensity (a.u.).

“AAGCCCAACGTGCTTCATCTCTTCTTCTATCTTATCTTCTCGGAGTCACCTAGTGCAG”: the binding signal is 8190 fluorescence intensity (a.u.).

In the case of “AGTAATTTATGTTTGACTATTTTTTTAAAAATTTTTTATGCGGAGTCACCTAGTGCAG”, the binding signal is 10800 fluorescence intensity (a.u.).

“AAGATCTCCCAGGCCTCGTGTTTTACGTCAACTGGTTGTACGGAGTCACCTAGTGCAG”: the binding signal was 8270 fluorescence intensity (a.u.).

Regarding “AGCACCTACGGCGGCGTCTTCTCCTACTGCCTACCGCCGACGGAGTCACCTAGTGCAG”, the binding signal is 9000 fluorescence intensity (a.u.).

In the case of “ATTTTGATTAGTGCGTTTGATTAGTGGTGTTTATTATGTCCGGAGTCACCTAGTGCAG”, the binding signal was 9410 fluorescence intensity (a.u.).

“AATGGTCAAACACGTATTTAAAAAGTCAACGGTGTCAAACCGGAGTCACCTAGTGCAG”: the binding signal was 14100 fluorescence intensity (a.u.).

Regarding “TTGCTTTCCTTGGCCTCACGCTTGTTCCATGTTAGTTCGACGGAGTCACCTAGTGCAG”, the binding signal is 16100 fluorescence intensity (a.u.).

Turning to “GGTGGCGTGCAGGGTGGAGCGGGAGGGCGGCGGCGGGTGGCGGAGTCACCTAGTGCAG”, the binding signal is 17300 fluorescence intensity (a.u.).

As for “TCTTGCAATCTTGATCGATAGTCTCCTCCATCTTCTTCGTCGGAGTCACCTAGTGCAG”, the binding signal is 8680 fluorescence intensity (a.u.).

As to “AAAAATATATCCAAGCAAATTCACACAGTCAAGTTCACTCCGGAGTCACCTAGTGCAG”, the binding signal is 14800 fluorescence intensity (a.u.).

For the sequence “TTTTTCAATTTTTGGTTAAAATTTTTGGGGCTTTTCTTCGCGGAGTCACCTAGTGCAG”, the binding signal is 8990 fluorescence intensity (a.u.).

In the case of “TCGGATACGAGTTTGATTCTCATCCTCCTTCATTTATATTCGGAGTCACCTAGTGCAG”, the binding signal is 8320 fluorescence intensity (a.u.).
